Compound activity deposited in PubChem by National Center for Advancing Translational Sciences (NCATS).
Compounds with a hit are over-represented: about 5.7% of the library has one in this group of screens.
KB-3-1 tox – kills parental KB-3-1 adenocarcinoma cells; hit rate 1.4% among 400,000; AID 1347075; Potency, µM (highest dose often 46.1 µM), actives largely listed as cytotoxic; KB-3-1 viability, CellTiter-Glo ATP luminescence, 72 h; also: nearly all actives have a fitted effect of over 60% in size
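Multi-concentration cytotoxicity screen in KB-3-1 cells grown in DMEM lacking phenol red with 10% FBS. After 72 h at 37 °C with compound, ATP-dependent luminescence was recorded.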
HT1080-NT tox – kills 2HG-producing HT-1080-NT fibrosarcoma cells | hit rate 1.6% among 360,000 | Potency, µM (top dose mostly 46.1 µM), most hits filed as cytotoxic | HT-1080-NT fibrosarcoma viability, CellTiter-Glo ATP luminescence, 48 h;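 also: NT is the 2HG producing partner of a matched IDH1 knockdown line; nearly all actives have a fitted effect of over 55% in size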
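HT-1080-NT fibrosarcoma cells (2HG-overproducing), 750 cells/well in RPMI with 5% FBS, dosed after 2 h and incubated 48 h at 37C. CellTiter-Glo luminescence normalized to DMSO and no-cell wells; concentration-response curves fitted and classed.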
KB-V1 cytotox – KB-V1 MDR subline cytotoxicity. KB-V1 MDR cells viability, CellTiter-Glo, 72 h. Potency, µM (top dose mostly 46.1 µM), actives largely listed as cytotoxic. hit rate 3.4% among 400,000. AID 1347076; also: nearly all actives have a fitted effect of over 60% in size
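Potencies derive from concentration-effect curves fitted to normalized luminescence (CellTiter-Glo) of KB-V1 cells treated for 72 h at 37 degrees C in phenol-red-free DMEM containing 10% FBS.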
HT1080 IDH1KD tx – toxicity to HT-1080 IDH1 knockdown cells (counter line) | HT-1080 IDH1 knockdown viability, ATP luminescence, 48 h | Potency, µM (titrated, usually from 46.1 µM), hits mostly cytotoxic | hit rate 2% among 360,000
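Cytotoxicity counter-line: IDH1KD HT-1080, 48 h, CellTiter-Glo. Curves classed by r2, magnitude and activity.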
Hits are given with their value; ! = not confirmed by another sample. Calls follow the shape of the dose curve; as a rule, active = well fitted curve in the direction sought with a large enough effect; inconclusive = small, poorly fitted or top-dose-only effect, or another doubt; inactive = no such curve, though single readings can be large; an effect the other way counts as inactive or inconclusive.

For CCCCCOC(=O)Cn1c(=O)c2c(nc(N3CCOCC3)n2C)n(C)c1=O the results were KB-3-1 tox inactive, HT1080-NT tox inactive, KB-V1 cytotox 16µM and HT1080 IDH1KD tx inactive.
CCOCCc1nn2c(=O)cc(COC(=O)c3ccc(NC(=O)c4ccc(F)cc4)cc3)nc2s1 was read as KB-3-1 tox inactive and KB-V1 cytotox inactive.
Screening Cc1cccc(SCC(=O)Nc2ccccc2[N+](=O)[O-])c1 returned KB-3-1 tox inactive, HT1080-NT tox inactive, KB-V1 cytotox inactive and HT1080 IDH1KD tx inactive.
`Cc1ccc(-n2c(-c3ccccc3)c[nH]c2=S)cc1` gave KB-3-1 tox inconclusive, HT1080-NT tox inactive, KB-V1 cytotox inconclusive and HT1080 IDH1KD tx inactive.
`CC1(C)Cc2ccccc2-c2n[nH]c(=S)n21` gave KB-3-1 tox inactive, HT1080-NT tox 14µM, KB-V1 cytotox inconclusive and HT1080 IDH1KD tx 11µM.
For CCN1CCN(C(=O)c2ccc3c(c2)N(Cc2cc(C)ccc2C)C(=O)c2ccccc2S3=O)CC1 (stereo unspecified) the results were KB-3-1 tox inactive and KB-V1 cytotox inactive.
Cc1ccc(Nc2nc3ccccc3c3nncn23)cc1C was read as KB-3-1 tox inactive and KB-V1 cytotox inactive.
For O=C(O)c1cc(N=Nc2c(O)ccc3ccccc23)cc(C(=O)O)c1 the results were KB-3-1 tox inactive, HT1080-NT tox inactive, KB-V1 cytotox inactive and HT1080 IDH1KD tx inactive.
`CC1CC(C)CN(S(=O)(=O)c2ccc(C(=O)Nc3nnc(C4CC4)o3)cc2)C1` (stereo unspecified) gave KB-3-1 tox inconclusive, HT1080-NT tox inactive, KB-V1 cytotox 5.2µM and HT1080 IDH1KD tx inactive.
O=[N+]([O-])c1ccc(CN2CCN(Cc3c[nH]c4ccccc34)CC2)cc1 was read as KB-3-1 tox inactive, HT1080-NT tox inactive, KB-V1 cytotox inactive and HT1080 IDH1KD tx inconclusive.
`Cc1cccc(S(=O)(=O)c2c(N)n(/N=C/c3ccco3)c3nc4ccccc4nc23)c1` gave KB-3-1 tox inactive, HT1080-NT tox inactive, KB-V1 cytotox 3.7µM and HT1080 IDH1KD tx inactive.
For O=C(C#Cc1ccccc1)c1ccccc1 the results were KB-3-1 tox inactive, HT1080-NT tox inconclusive, KB-V1 cytotox inconclusive and HT1080 IDH1KD tx 18.4µM.
Screening Cc1ccc(-c2c(C(=O)Nc3ccc(F)c(F)c3)oc(=O)c3ccccc23)cc1 returned KB-3-1 tox inactive and KB-V1 cytotox inactive.
Cn1c(=O)c2c(nc(-c3ccccc3)n2C)n(Cc2ccccc2)c1=O was read as KB-3-1 tox inactive, HT1080-NT tox inactive, KB-V1 cytotox 15µM and HT1080 IDH1KD tx inactive.
CCOCCc1nn2c(=O)cc(COC(=O)C3CCCCC3)nc2s1 was read as KB-3-1 tox inactive and KB-V1 cytotox inactive.
For Cc1ccc(C)c(N(C)C(=O)c2cn(C)c(=O)c3ccccc23)c1 the results were KB-3-1 tox inactive and KB-V1 cytotox inactive.
`COc1ccc(CNC(=O)c2sc(=O)n(Cc3ccc(C)cc3)c2C)cc1` gave KB-3-1 tox inactive, HT1080-NT tox inactive, KB-V1 cytotox 20.6µM and HT1080 IDH1KD tx inactive.
COc1ccc(OC)c(N(CC(=O)Nc2cccnc2)S(=O)(=O)c2ccccc2)c1 was read as KB-3-1 tox inactive, HT1080-NT tox 6.51µM, KB-V1 cytotox inconclusive and HT1080 IDH1KD tx 3.26µM.
Screening OC[C@@H]1CN(Cc2ccc(Cl)cc2)C[C@H](n2cnc3c(N4CCOCC4)ncnc32)O1 returned KB-3-1 tox inactive, HT1080-NT tox inconclusive, KB-V1 cytotox inactive and HT1080 IDH1KD tx inactive.
`CC(C)(C)C1CCc2onc(C(=O)Nc3ccc(F)cc3F)c2C1` (stereo unspecified) gave KB-3-1 tox inactive, HT1080-NT tox inactive, KB-V1 cytotox 23µM and HT1080 IDH1KD tx inactive.
COc1ccc(/C=C2/CSC/C(=C/c3ccc(OC)c(OC)c3)C2=O)cc1OC was read as KB-3-1 tox 4.61µM, HT1080-NT tox 5.8µM, KB-V1 cytotox 1.46µM and HT1080 IDH1KD tx 5.8µM.
Cc1ccc(S(=O)(=O)N2CC3(C)CN(S(=O)(=O)c4ccc(C)cc4)CC(C)(C2)C3=O)cc1 was read as KB-3-1 tox inactive, HT1080-NT tox inactive, KB-V1 cytotox 0.73µM and HT1080 IDH1KD tx inactive.
Screening O=C(Nc1ccc(Cn2cccn2)cc1)c1ccc(COc2ccccc2Br)cc1 returned KB-3-1 tox 9.2µM, HT1080-NT tox inconclusive, KB-V1 cytotox 18µM and HT1080 IDH1KD tx inconclusive.
CCc1n[nH]c(=S)n1/N=C/C(C)=C\c1ccccc1 was read as KB-3-1 tox inconclusive, HT1080-NT tox inactive, KB-V1 cytotox 7.3µM and HT1080 IDH1KD tx inactive.
`Cc1ccc2c(c1)c(=O)c(C(=O)c1ccc3c(c1)OCO3)cn2Cc1ccc(Cl)cc1` gave KB-3-1 tox inactive and KB-V1 cytotox inactive.
For C(=Nn1cnnc1)c1ccc2c(c1)CCC2 the results were KB-3-1 tox 16.4µM, HT1080-NT tox inactive, KB-V1 cytotox inconclusive and HT1080 IDH1KD tx inactive.
Screening CN(C)CCCNC(=S)NCC(c1ccc(Cl)cc1Cl)c1c[nH]c2ccccc12 (stereo unspecified) returned KB-3-1 tox inactive, HT1080-NT tox 20.6µM, KB-V1 cytotox inactive and HT1080 IDH1KD tx 16.4µM.
Screening CSC(SC)=C(C#N)C(=O)c1ccccc1 returned KB-3-1 tox inactive, HT1080-NT tox inconclusive, KB-V1 cytotox inconclusive and HT1080 IDH1KD tx 20.6µM.
Screening CCN1CCN(c2ccc(NC(=O)c3ccc(F)cc3)cc2Cl)CC1 returned KB-3-1 tox inconclusive, HT1080-NT tox inactive, KB-V1 cytotox inactive and HT1080 IDH1KD tx inactive.
For O=C(NC(=S)Nc1ccccc1Br)C1CCCC1 the results were KB-3-1 tox inactive, HT1080-NT tox inactive, KB-V1 cytotox inactive and HT1080 IDH1KD tx inactive.
For COc1ccc(C(C)=O)cc1Cn1c(C)c(C(=O)NCc2cccc(Cl)c2)sc1=O the results were KB-3-1 tox inactive, HT1080-NT tox inactive, KB-V1 cytotox inconclusive and HT1080 IDH1KD tx inactive.
For COc1ccc(-c2ccc(C(=O)Nc3ccc(NC(C)=O)cc3)c3occc23)c(C)c1 the results were KB-3-1 tox inactive, HT1080-NT tox inactive, KB-V1 cytotox inactive and HT1080 IDH1KD tx inactive.
C=CCC[C@@H](Cc1ccc(F)cc1)C(=O)OC[C@@H](Cc1c[nH]c2ccccc12)NC(=O)[C@H](CC=C)CC(=O)N[C@H](CO)Cc1ccccc1 was read as KB-3-1 tox inconclusive, HT1080-NT tox 20.6µM, KB-V1 cytotox inactive and HT1080 IDH1KD tx inconclusive.
COc1ccc2nc(SCC(=O)NC3CCCc4ccccc43)[nH]c2c1 (stereo unspecified) was read as KB-3-1 tox inconclusive, HT1080-NT tox inactive, KB-V1 cytotox 18µM and HT1080 IDH1KD tx inactive.
Screening CCOc1ccc(CCNC(=O)CN(C)S(=O)(=O)c2cccs2)cc1OCC returned KB-3-1 tox inactive, HT1080-NT tox inactive, KB-V1 cytotox 4.6µM and HT1080 IDH1KD tx inactive.
`COc1ccc(NC(=O)NCc2ccc(Cl)cc2)cc1` gave KB-3-1 tox inactive, HT1080-NT tox inactive, KB-V1 cytotox inactive and HT1080 IDH1KD tx inactive.
Cc1nn(CCC(=O)NNC(=S)NCC(C)C)c(C)c1Br was read as KB-3-1 tox inactive, HT1080-NT tox 1.12µM, KB-V1 cytotox inactive and HT1080 IDH1KD tx 1.26µM.
